Several values for one entry are separate records, joined by “and”; a condition that tells them apart may be missing. Equal entries are not always repeated. ± gives the standard deviation of the averaged measurements.
system: Listeria monocytogenes 10403S; assay: growth inhibition relative to ceftriaxone-alone control; higher = stronger potentiation of ceftriaxone growth inhibition; conditions: 10 µM; ceftriaxone 1 ug/ml; 12 h
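Note: End-point A600 read in BHI broth at 37 °C with 2% DMSO, inhibition computed as (1 − OD with compound plus ceftriaxone ÷ OD with ceftriaxone only) × 100.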

SMILES	growth inhibition
N#Cc1c(NC(=O)c2cccc3ccccc23)sc2c1CCCC2	-6.35 ± 1.2%
N#Cc1c(NC(=O)c2ccc(F)cc2)sc2c1CCCC2	1.2 ± 5.5%
Fc1ccc(-c2ncn(C3CCNCC3)c2-c2ccnc(Oc3ccc(Oc4ccccc4)cc3)n2)cc1	12.2 ± 24%
CC(C)c1ccc(-c2cc(-c3c[nH]nc3-c3ccccn3)ccn2)cc1	-6.81 ± 3%
C[C@@H]1CCN(C(=O)CC#N)C[C@@H]1N(C)c1ncnc2[nH]ccc12	11.4% and 15.6%
COc1cc2c(cc1Nc1nc(Nc3cccc(F)c3C(N)=O)c3cc[nH]c3n1)N(C(=O)CN1CCN(C(C)C)CC1)CC2	-7.97 ± 11%
COc1cc(C)c(NC(=O)CN(C)C)cc1Nc1nc(Nc2cccc(F)c2C(N)=O)c2cc[nH]c2n1	-5.99 ± 8.5%
CC[C@H](Nc1ncnc2[nH]cnc12)c1nc2cccc(F)c2c(=O)n1-c1ccccc1	21.7 ± 23%
COc1cc(Nc2ncc(F)c(Nc3ccc4c(n3)NC(=O)C(C)(C)O4)n2)cc(OC)c1OC	9.08% and 0.52%
CCS(=O)(=O)c1ccc(OC)c(Nc2ncc(-c3cccc(OC)c3)o2)c1	-9.19 ± 17%
Cc1cc(Nc2nc(N[C@@H](C)c3ccc(F)cc3)c(C#N)cc2F)n[nH]1	96.93 ± 0.13%
Fc1ccc(-c2nc3n(c2-c2ccncc2)CCS3)cc1	-8.85 ± 15%
Cc1ccc(NC(=O)c2ccc(CN3CCN(C)CC3)cc2)cc1Nc1nccc(-c2cccnc2)n1 [Imatinib (Gleevec)]	16.3 ± 4.7%
c1ccc(Nc2ncc(-c3ccccc3)o2)cc1	2.45 ± 0.39%
CN1CCC(n2cnc(-c3ccc(F)cc3)c2-c2ccnc(Nc3ccccc3)n2)CC1	-8.92 ± 3.6%

— the supplement of paper PMC5641865, “A screen for kinase inhibitors identifies antimicrobial imidazopyridine aminofurazans as specific inhibitors of the Listeria monocytogenes PASTA kinase PrkA” (The Journal of Biological Chemistry, 2017)
